Screening data as filed in PubChem BioAssay.
PP1 counter – counter-screen for PP5 inhibitors: inhibitors of human PP1-alpha | P62136 | purified PP1alpha, OMFP fluorescence | inhibition, % at 6.7 µM | hit rate 0.9% among 320,000 | AID 2235;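 active = inhibition above the mean inhibition of all tested compounds plus 3 SD, computed separately for each screening campaign, cut at about 15% in these data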
Target sequence (P62136 whole entry, looked up): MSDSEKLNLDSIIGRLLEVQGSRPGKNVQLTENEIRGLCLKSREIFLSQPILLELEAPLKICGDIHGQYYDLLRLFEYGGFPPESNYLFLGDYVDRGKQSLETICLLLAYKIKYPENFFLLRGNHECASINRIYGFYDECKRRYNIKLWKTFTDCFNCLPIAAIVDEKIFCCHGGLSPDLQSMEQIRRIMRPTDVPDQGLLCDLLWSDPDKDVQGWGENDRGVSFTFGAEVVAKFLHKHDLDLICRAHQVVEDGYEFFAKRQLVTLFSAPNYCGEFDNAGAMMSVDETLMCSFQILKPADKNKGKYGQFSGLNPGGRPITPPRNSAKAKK
PG9 binder – small molecules binding HIV-1 gp120 antibody PG9 | inhibition, % at 6.7 µM | hit rate 0.43% among 360,000 | TR-FRET gp120-PG9 antibody binding; in the data active = inhibition above about 8.5%
Rev-erbA mod – modulates human Rev-erb alpha binding to DNA; AID 1259318; hit rate 0.79% among 370,000; activity, % at 10 µM; Rev-erbα–FITC-DNA binding, fluorescence polarization, 90 min;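 active = activity above about 14%, limit read from the data; passing the limit was not always enough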;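 note: 0% = DMSO wells with 35 nM protein and 100% = DMSO wells with 750 nM protein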
PP5 inh – inhibitors of human protein phosphatase 5 (PP5) | hit rate 0.18% among 320,000 | inhibition, % at 6.7 µM | purified PP5c, OMFP substrate fluorescence | AID 1987 | P53041;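 active = inhibition above the campaign's mean inhibition across all tested compounds plus 3 SD, cut at about 9.5% in these data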;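 note: 0% = DMSO only and 100% = 100 µM cantharidin control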
proKLK7 act – activators of human kallikrein-7 zymogen. purified proKLK7, EDANS-DABCYL substrate fluorescence; 100% is mature enzyme control, 0% vehicle. activation, % at 7 µM. hit rate 0.9% among 370,000;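 active = activation above the mean of all tested compounds plus 3 SD, computed per campaign excluding outliers beyond control limits, cut at about 13% in these data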
Target sequence (P49862 whole entry, looked up): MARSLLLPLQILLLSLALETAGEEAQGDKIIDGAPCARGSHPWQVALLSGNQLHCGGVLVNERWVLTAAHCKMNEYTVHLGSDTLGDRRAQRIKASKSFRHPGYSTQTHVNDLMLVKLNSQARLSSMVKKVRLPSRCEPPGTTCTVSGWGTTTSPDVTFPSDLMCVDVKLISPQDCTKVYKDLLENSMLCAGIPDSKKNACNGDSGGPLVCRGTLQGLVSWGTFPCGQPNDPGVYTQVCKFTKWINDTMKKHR
GASC-1 inh – human JMJD2C demethylase inhibition. Q9H3R0. GST-JMJD2C(1-420) H3K9me3 demethylation, DELFIA europium. inhibition, % at 2.35 µM. hit rate 0.069% among 330,000. AID 2099;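 active = more than half of a compound's replicate wells show inhibition beyond 50%, single wells judged on their own value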;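 note: signal counts dimethyl H3K9 product captured on neutravidin plate; 0% = median of DMSO wells and 100% = 0.3 times that DMSO median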
KLK7 act conf – confirmation of human kallikrein-7 zymogen activators. hit rate 68% among 3,200. purified proKLK7, EDANS-DABCYL substrate fluorescence; scaled: vehicle 0, mature enzyme 100. activation, % at 7 µM. AID 686949. shares compounds with proKLK7 act;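 active = activation, as change over the incubation, above the mean of all tested compounds plus 3 SD, cut at about 13% in these data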
EDANS-DABCYL int – fluorescence interference counter-screen for KLK7 activators; shares compounds with proKLK7 act; EDANS-DABCYL substrate fluorescence interference, no enzyme, 4 h; solvent 0%, active enzyme control 100%; activation, % at 7 µM; hit rate 80% among 3,200; AID 686952;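 active = activation above the all-compound mean plus 3 SD, ignoring values outside control-based bounds, cut at about 4.8% in these data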;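 note: value is the 4 h activation minus the activation read at time zero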
* = called active by the depositor; / = not tested or not shown. An excerpt weighted towards active compounds, which were near 2.8% of everything screened.

SMILES	PP1 counter	PG9 binder	Rev-erbA mod	PP5 inh	proKLK7 act	GASC-1 inh	KLK7 act conf	EDANS-DABCYL int
CN1CCCCC(NC(=O)c2cccc(F)c2)C1=O (centres undefined)	/	0.9	4.2	/	0.0	/	/	/
COc1cc(NC(=O)COc2ccc(-n3ccnc3)cc2)cc(OC)c1	-6.8	-1.1	5.7	2.2	-0.2	8.4	/	/
COc1ccc(-c2c(NC(C)=O)n(C)c3ccccc3c2=O)cc1	-2.6	1.2	0.3	1.8	10.0	1.3	/	/
Cc1ccc(NP(=O)(c2ccc(N(C)C)cc2NC(=O)c2cccs2)N2CCOCC2)cc1Cl (centres undefined)	-0.5	-1.1	-4.8	1.0	-0.4	-12.6	/	/
COC(=O)[C@]12C[C@H](CC(=O)N3CCCCC3)C(=O)N(CCC3=CCCCC3)C1=C[C@H](COCc1ccccc1)O[C@@H]2C	/	0.3	2.5	/	1.7	/	/	/
CCOC(=O)[C@H]1[C@H]2COc3ccccc3[C@@H]2N2C(=O)c3cc(OC)ccc3NC(=O)[C@@]12C	4.1	-0.5	-9.0	-1.3	0.2	-0.3	/	/
COC(=O)[C@]12C[C@H](CC(=O)N3CCN(C(=O)C4CC4)CC3)C(=O)N(Cc3cccc4ccccc34)C1=C[C@H](C(C)C)O[C@@H]2C1CC1	/	/	1.5	/	0.1	/	/	/
CN(C)Cc1c(O)ccc2cc(-c3nc4ccccc4n3C)c(=O)oc12	-12.5	1.6	-16.3	1.4	78.3*	-14.7	66.9*	77.4*
Nc1ccc2c(C(F)(F)F)cc(=O)oc2c1	-1.4	7.5	-6.2	1.6	36.1*	-8.8	87.9*	85.7*
COc1ccc(-c2cc(-c3ccccc3)c(C#N)c(SCC(=O)O)n2)cc1	-2.4	0.8	2.2	0.4	-1.2	1.6	/	/
CN(C(=O)[C@@H](Cc1ccccc1)NC(=O)[C@H]1O[C@@H](n2ccc(=O)[nH]c2=O)[C@H](O)[C@@H]1O)C1CCCCC1	/	-2.0	0.0	/	0.0	/	/	/
CCOC(=O)N1CCC(NC(=O)c2ccc3c(c2)N(CC)CCS3)CC1	-2.1	-1.3	-11.9	-1.6	27.1*	9.7	6.5	5.2*
CCOc1ccc(N(CC(=O)Nc2c(C)n(C)n(-c3ccccc3)c2=O)S(=O)(=O)c2cccc3cccnc23)cc1	/	/	1.1	/	0.3	/	/	/
O=C(c1cc2c(=O)n3ccccc3nc2s1)N1CCN(Cc2ccccc2)CC1	-2.6	0.3	-1.7	-2.0	25.1*	-5.7	-76.2	-92.6
Cc1nc(N2CCC(C)CC2)c2c(C)c(C(=O)Nc3ccc4c(c3)OCCO4)sc2n1	0.6	-1.9	11.3	0.3	-1.6	-5.9	/	/
COc1cc2c(cc1OC)C(COc1ccc([N+](=O)[O-])cc1)NCC2 (centres undefined)	0.5	-0.9	1.2	0.5	14.3*	-3.1	-0.2	-0.6
COC(=O)[C@]1(Cc2ccccc2)N[C@H](c2ccc(-c3ccccc3)cc2)[C@@H]2C(=O)N(C)C(=O)[C@@H]21	4.3	-0.4	-1.4	3.9	0.3	-0.9	/	/
CCN1CCN(Cc2c(O)ccc3c2O/C(=C\c2ccccc2)C3=O)CC1	1.4	-5.9	5.9	-1.2	41.5*	3.6	25.1*	39.3*
COc1ccc(-c2csc(-c3ccc(C(=O)O)cc3)n2)cc1	2.5	-0.8	-7.0	0.5	21.9*	-7.4	35.1*	53.0*
COC(=O)CN1CCN(C(=O)c2csc(-c3ccccc3)n2)CC1	/	/	-1.0	/	-0.3	/	/	/
COc1ccc(CC(=O)Nc2ccc(-c3cn4ccccc4n3)cc2)cc1	-1.8	-1.6	2.0	4.6	-4.8	-7.3	/	/
CCN1CCCC1CN=Cc1c(O)n(-c2ccccc2)c(=O)c2ccccc12 (centres undefined)	-1.3	1.7	-0.7	1.4	16.0*	-14.0	16.2*	18.4*
COc1ccc(-c2cn3cc(C)ccc3n2)cc1OC	-0.3	-2.3	-4.7	0.4	13.0*	-6.4	7.7	12.7*
C[C@H]1[C@@H](C(=O)N2CCCC2)Cc2nc3ccccc3nc2C[C@@H]1c1ccccc1	/	/	-0.5	/	0.2	/	/	/
COC(=O)COc1cc(C)cc2oc(=O)c(CC(=O)OC)c(C)c12	-2.5	-0.8	2.5	-1.8	73.5*	13.1	96.6*	99.4*
SMILES	PP1 counter	PG9 binder	Rev-erbA mod	PP5 inh	proKLK7 act	GASC-1 inh	KLK7 act conf	EDANS-DABCYL int
CCN(CC)CCN1C2=C(C(=O)CC(C)(C)C2)C(c2cccc(F)c2)C2=C1CC(C)(C)CC2=O	1.4	0.3	0.9	0.6	16.1*	-1.5	-5.8	-3.3
Nc1c(Cl)cc(Cl)cc1C(=O)OCC(=O)NC1CC1	-3.0	0.9	2.7	-1.0	21.9*	6.6	36.5*	33.1*
COC(=O)Cc1c(C)c2ccc(OC(=O)c3ccco3)cc2oc1=O	1.2	-1.1	-0.6	-2.2	439.0*	-3.3	735.6*	740.9*
COC(=O)C(C)Oc1cc(OC(C)C(=O)OC)c2c(C)c(Cl)c(=O)oc2c1 (centres undefined)	4.5	0.7	0.8	-0.8	65.2*	-6.1	-39.9	29.5*
CCN1CCN(c2nc(-c3ccccc3)c3ccccc3n2)CC1	0.3	1.1	-3.3	0.5	28.0*	4.4	-10.0	-5.5
CCc1cc2cc(C)ccc2nc1SCC(=O)N1CCN(C(=O)c2ccco2)CC1	3.1	0.1	0.9	-0.1	0.2	-19.5	/	/
CCCc1cc(=O)oc2cc(OC(=O)CN3C(=O)NC4(CCCC4)C3=O)ccc12	0.6	-0.6	-11.4	-1.1	61.8*	6.2	223.9*	192.8*
C=CCNc1cccc2c1S(=O)(=O)N[C@H](CC(C)C)CO2	/	0.9	-6.0	/	-0.3	/	/	/
C=CCN1[C@@H](CC(C)C)COc2cc(F)ccc2S1(=O)=O	/	/	3.5	/	-0.1	/	/	/
CC(C)(C)NC(=O)C(c1cc2ccccc2o1)n1c(-c2ccc(-c3ccccc3)cc2)nc2ccccc21 (centres undefined)	/	0.2	-2.2	/	25.2*	/	-73.1	-39.3
O=c1c(-c2ccc(Cl)cc2)coc2c(CN3CCCCC3)c(O)ccc12	-3.5	0.5	-5.2	0.2	13.7*	-12.4	21.5*	27.1*
CCN(CC)C(=O)[C@H]1C[C@H](CC(=O)NCCCn2ccnc2)C(=O)N2CCc3c([nH]c4cc(-c5ccco5)ccc34)[C@]12C	/	-0.4	-1.9	/	94.5*	/	68.7*	73.8*
COc1cc(OC)cc(-c2nc(-c3cc4cc(C)ccc4nc3OC)no2)c1	/	-1.8	2.9	/	0.2	-7.5	/	/
CC(C)CN1CCC(CN2C(=S)NC[C@@H]2Cc2ccccc2)CC1	/	-1.2	5.8	/	-0.3	/	/	/
COc1ccc(OC)c(/C=N/NC(=O)C(=O)N2CCCC2)c1	-1.9	-0.3	0.1	-1.3	59.1*	1.9	47.9*	46.2*
CN1c2ccccc2-c2nc3ccccc3n2C1c1ccccn1 (centres undefined)	0.7	-1.9	0.9	1.4	34.0*	22.5	7.0	3.1
